High-throughput results: PubChem, National Center for Advancing Translational Sciences (NCATS)
Pf growth 96h – Primary qHTS for delayed death inhibitors of the malarial parasite plastid, 96 hour incubation; P. falciparum luciferase reporter growth, 96 h; Potency, µM (top dose mostly 28.7 µM), inactives show at the top dose activity change, negative = inhibition, hits mostly inhibitors; hit rate 6.9% among 320,000; note: % is set by controls: 0 for no effect and ±100 for the full control effect
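Luminescence readout: decreased luciferase signal marks inhibited growth of reporter-expressing P. falciparum in infected red cells (2% hematocrit, 0.05% parasitemia final), exposed to compound two generations (96 h, 37 C, 5% CO2).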
NS1 inh – qHTS Assay for Inhibitors of Influenza NS1 Protein Function; Potency, µM (doses to about 46.1 µM), without a hit: top-dose activity, positive = more growth; hit rate 0.4% among 270,000; AID 2326, 2010; calls by dose curve; note: actives are rising curves; nearly all actives have a fitted effect of over 50% in size
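Read-out: OD600 growth recovery of NS1-expressing budding yeast. Cells grown overnight at 30C in -URA glucose medium, washed, resuspended and diluted 1:100 in 2% galactose assay medium, pH 6.0. Same strain lacking NS1 served as positive control.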
HCV inhibitor – qHTS Assay for Inhibitors of Hepatitis C Virus (HCV) | Huh7.5.1 HCVcc-Cre infection, luciferase reporter, 44 h | Potency, µM (highest dose often 41.8 µM), for the others: at the highest dose activity change, negative = inhibition, most hits filed as inhibitors | hit rate 3.4% among 340,000; note: % is set by controls: 0 for no effect and ±100 for the full control effect
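A cell-based infection assay in which seeded cells (1,000 per well) receive test compound after 4 h, are inoculated with HCVcc-Cre at approximately 0.5 moi, and are incubated 44 h before luminescence detection.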
AMA1-RON2 inh – qHTS for Inhibitors of AMA1-RON; Towards Development of Antimalarial Drug Lead: Primary Screen. AlphaScreen AMA1-biotinylated RON2 peptide binding. Potency, µM (top dose mostly 58.2 µM), without a hit: at the top dose activity change, negative = inhibition, hits mostly inhibitors. hit rate 0.2% among 360,000;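 note: 0% = vehicle wells and -100% = peptide control; nearly all actives have a fitted effect of over 45% in size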
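AMA1 (3D7) with his tag at 25 nM final met compounds first, then biotinylated RON2 peptide at 25 nM; detection used donor plus acceptor beads, 10 µg/mL apiece, read by AlphaScreen after 30 min at room temperature.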
Pf growth 48h – Primary qHTS for delayed death inhibitors of the malarial parasite plastid, 48 hour incubation | Potency, µM (titrated, usually from 28.7 µM), without a hit: at the highest dose activity change, negative = inhibition, most hits filed as inhibitors | P. falciparum luciferase growth in erythrocytes, 48 h | AID 504832, 2011 | hit rate 5.9% among 310,000; note: % is set by controls: 0 for no effect and ±100 for the full control effect
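Cell-based growth assay: transgenic P. falciparum expressing firefly luciferase, cultured in red cells within RPMI 1640 containing 0.5% w/v Albumax, 24 mM bicarbonate and gentamycin. A drop in luciferase activity indicates inhibition.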
SARS PLP yeast – qHTS of Yeast-based Assay for SARS-CoV PLP. S. cerevisiae expressing SARS-CoV PLpro, growth rescue. Potency, µM (top dose mostly 32.9 µM), without a hit: at the highest dose activity, positive = growth rescue, most hits filed as activators. hit rate 0.19% among 330,000. AID 485353, 2010; calls by dose curve; note: 0% is about no effect; nearly all actives have a fitted effect of over 55% in size
Active calls of the source: *; ? = inconclusive; nt = no result shown; [ ] = remark or other dose. Most compounds without a hit are left out; they make up all but 12% or so of the library. Unless noted, calls come from the whole dose curve; as a rule, active = well fitted curve in the direction sought with a large enough effect; inconclusive = small, poorly fitted or top-dose-only effect, or another doubt; inactive = no such curve, though single readings can be large; an effect the other way counts as inactive or inconclusive. Potency is the fitted concentration of half-maximal effect.

SMILES | Pf growth 96h | NS1 inh | HCV inhibitor | AMA1-RON2 inh | Pf growth 48h | SARS PLP yeast
O=C(c1ccncc1)N1CCN(S(=O)(=O)c2cccc(C(F)(F)F)c2)CC1 | 5% | nt | 2% | -12% | -6% | -16%
CCCCC1=CC2=CC(=O)C(C)(OC(=O)CC)C(=O)C2=CN1c1ccccc1 (stereo not drawn) | 13µM* | 7% | -1% | -3% | 10µM* | 0%
CC(=O)NS(=O)(=O)c1ccc(NC(=S)NC(=O)Cc2ccccc2)cc1 | 6% | 3% | 19% | -1% | 0% | 0%
COc1ccc(-n2ncc(C(C)NS(=O)(=O)c3ccc(C)s3)c2C)cc1 (stereo not drawn) | 8.3µM* | -2% | 0% | -8% | 7% | 1%
COc1ccc2c(c1OC)C(=O)OC2N1C(=O)CC[C@H]1C(=O)NCC1CCCO1 (stereo partly drawn) | 26% | -8% | 0.56µM* | 8% | 1% | -5%
CC(C)(C)OC(=O)N(Cc1ccccc1)Cc1cccc(OCc2cccc(NC(=O)C3CC3)c2)c1 | nt | nt | 1.3µM* | 8% | nt | nt
CCc1ccc2[nH]c(=O)c(CN(Cc3nnnn3C3CCCC3)C3CCCCC3)cc2c1 | 1% | -60% | -23% | -9% | 8.3µM* | 0%
O=C(O)c1cc(C(=O)O)nc(C(=O)O)c1 | nt | 5% | nt | nt | nt | nt
Cc1ccc(S(=O)(=O)NC(CC(C)C)C(=O)N2CCOCCOCCOCC2)cc1 (stereo not drawn) | -6% | 0% | -4% | -1% | -12% | 0%
COc1ccc(C[C@H]2CN3C(=NC[C@@H]3Cc3ccc(O)cc3)N2CCNC(=O)c2ccc(C)c(Br)c2)cc1 | 1.2µM* | 3% | -19% | -25% | 3.7µM* | 0%
CCCC(c1nnnn1C1CCCC1)N1CCN(C(=O)c2ccco2)CC1 (stereo not drawn) | ? | 5% | -1% | -2% | 12µM* | 1%
CC1(C)NC(=O)N(CC(=O)Nc2cc(S(=O)(=O)N3CCOCC3)ccc2N2CCOCC2)C1=O | 7.4µM* | nt | nt | nt | 19% | -1%
O=C(O)CC1S/C(=N/N=C/C2CC=CCC2)NC1=O (stereo not drawn) | 5.9µM* | 6% | 18% | 80% | 4% | -1%
O=C(Nc1ccc2nc(-c3ccco3)c(-c3ccco3)nc2c1)N1CCN(c2ccccn2)CC1 | -30% | ? | 7.9µM* | ? | ? | -3%
Cc1cc(C)c(NC(=O)C[C@H](CC(=O)O)c2cccc3ccccc23)c(C(=O)N2CCC3(CCCC3)CC2)c1 | ? | 10µM* | nt | nt | ? | nt
CCCCCC(=O)Nc1nc(C)c(-c2csc(Nc3cc(Cl)ccc3OC)n2)s1 | 3.7µM* | 22% | ? | 48% | 7.4µM* | 6%
COc1ccc(NC(=O)c2ccc(CNc3c(NC4CCCCC4)c(=O)c3=O)cc2)cc1OC | 15µM* | 22% | -10% | 0% | nt | 2%
Cc1nc(N2CCN(c3ccccn3)CC2)c2c(C)c(C(=O)Nc3ccccc3F)sc2n1 | ? | nt | ? | -13% | 6.6µM* | -2%
COc1ccc(/C=C(\C#N)C(N)=O)cc1OC | nt | 0% | nt | nt | nt | nt
CCCCCSc1cc(OC)c(CCN)cc1OC | ? | 4% | ? | -30% | ? | -3%
COc1ccccc1N(CC(=O)NCCSCc1ccc(C)cc1)S(=O)(=O)c1ccccc1 | -14% | -54% | 13µM* | -1% | ? | -2%
N#Cc1c([N+](=O)[O-])cc([N+](=O)[O-])cc1S(=O)(=O)Cc1ccccc1 | -4% | nt | 10µM* | -21% | -10% | 12%
Cc1ccc(C(=O)N2CC=C(c3ccccc3)CC2)s1 | 1% | nt | -3% | 0% | 10µM* | 1%
CCN1CCN(c2ccc(S(=O)(=O)N3CCCCC3)cc2NC(=O)/C=C/c2cccc(OC)c2OC)CC1 | ? | -8% | ? | -26% | 0% | 0%
Cc1cc(C)c2nc(NNC(=O)c3cc(=O)c4ccccc4o3)sc2c1 | ? | 4% | -22% | 80% | ? | -7%
SMILES | Pf growth 96h | NS1 inh | HCV inhibitor | AMA1-RON2 inh | Pf growth 48h | SARS PLP yeast
COc1cc(OC)cc(C(=O)N(CCCN2C(=O)c3cccc4cccc(c34)C2=O)c2cccc(OC)c2)c1 | -99% | ? | -19% | -4% | 9.3µM* | 11%
Cc1ccc(NC(=O)C2CCCN(S(=O)(=O)c3c(C)noc3/C=C/N(C)C)C2)c(C)c1 (stereo not drawn) | 9.3µM* | 28% | -11% | -1% | ? | -4%
COc1cc(/C=C2/NC(=O)N(CC(=O)Nc3cccc(C)c3)C2=O)ccc1OCC(N)=O | -16% | 3% | 10µM* | -15% | ? | 0%
COc1cc2[nH]c(=S)nc(NCCc3ccc(C)cc3)c2cc1OC | 8% | nt | 4% | 52% | 2.6µM* | 0%
O=C(CN1CCN(Cc2ccc3c(c2)OCO3)CC1)NCC(F)(F)F | 0% | -6% | 8% | -24% | 3% | 3%
COc1ccc(CCN(Cc2nc3ccccc3c(=O)[nH]2)C(=O)c2ccco2)cc1 | 8% | -12% | 5% | 22% | ? | 0%
CCCCC#Cc1nc(N)c2ncn([C@@H]3O[C@H](C(=O)NCC)[C@@H](O)[C@H]3O)c2n1 | nt | 4% | nt | nt | nt | nt
CCOC(=O)N1CCN(c2nnc(-c3ccc(C)cc3)c3ccccc23)CC1 | 13% | -45% | ? | -14% | ? | 0%
N#CC1=C(N)Oc2cc(N)ccc2C1c1ccc(F)cc1 (stereo not drawn) | nt | 22% | ? | -5% | 6% | 4%
O=C(Cn1cnc2ccccc2c1=O)NCCC(=O)Nc1ccc2c(c1)OCCO2 | 10µM* | 5% | 22% | 15% | 52% | -2%
Cc1ccc(NC(=O)c2cnc(N3CCN(c4ccccn4)CC3)c3ccccc23)c(Br)c1 | ? | nt | 7.1µM* | -4% | ? | -10%
O=C(C1COc2ccccc2O1)N1CCN(c2ccccc2)CC1 (stereo not drawn) | nt | -72% | 3% | -20% | ? | -3%
O=C1C(=C(I)I)c2ccccc2-c2ccccc21 | nt | nt | 8.9µM* | ? | nt | nt
CC1(C(=O)OCC(=O)Nc2nnc(-c3ccccc3)o2)CC1(Cl)Cl (stereo not drawn) | 1% | nt | -4% | 51% | ? | 1%
Cc1ccc(C(=O)C[n+]2cc(-c3ccc(C)cc3)n3c2CCCCC3)cc1 | 0.41µM* | 2% | ? | -1% | 0.41µM* | 2%
CC(C)Oc1ccc(CNC(=O)CC(c2ccccc2)c2cc(Cl)ccc2O)cc1 (stereo not drawn) | ? | -32% | ? | -1% | ? | -22%
CC[C@@H]1CC2=C(C(=O)OC(C)(C)O2)[C@@H](c2ccc(Cl)cc2)O1 | nt | nt | nt | 1% | nt | nt
Cc1ccc(S(=O)(=O)NCC(=O)NCCc2c[nH]c3ccccc23)cc1C | ? | 9% | ? | -10% | 12% | 0%
CCc1ccc(NC(=O)CNC(=O)[C@@H]2Cc3ccccc3CN2)cc1 | -26% | -9% | 6% | 18% | 1% | -4%
